Measurements reported in the supplement of paper PMC3334620.
The full ranking holds about 33,000 sequences; the median of “E-score (-0.5 to 0.5)” is about -0.036, and the highest 2% start at about 0.37. The entries come from a sample that favours the highest values as a whole.

target: T1, Yer064c (UniProt P40041); assay: PBM E-score (8-mer binding enrichment) (E-score (-0.5 to 0.5)); higher = stronger / more preferred TF binding; settings: protein concentration: 200 nM; construct: GST-full length
T1 sequence: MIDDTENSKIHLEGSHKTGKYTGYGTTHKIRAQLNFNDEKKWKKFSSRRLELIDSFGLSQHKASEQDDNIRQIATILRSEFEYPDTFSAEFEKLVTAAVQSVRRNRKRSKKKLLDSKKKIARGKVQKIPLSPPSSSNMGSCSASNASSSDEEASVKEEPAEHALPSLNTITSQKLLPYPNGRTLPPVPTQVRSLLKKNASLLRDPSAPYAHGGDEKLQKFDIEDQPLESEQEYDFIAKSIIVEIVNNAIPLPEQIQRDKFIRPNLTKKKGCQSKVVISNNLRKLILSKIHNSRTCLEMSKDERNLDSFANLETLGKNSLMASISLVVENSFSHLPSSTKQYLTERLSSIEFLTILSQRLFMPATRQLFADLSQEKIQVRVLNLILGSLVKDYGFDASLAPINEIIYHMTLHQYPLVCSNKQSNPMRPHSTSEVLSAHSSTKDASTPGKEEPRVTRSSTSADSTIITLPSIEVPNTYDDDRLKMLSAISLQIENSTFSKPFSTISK
Outline: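 Masliner-normalised scans of fluorescent anti-GST signal were the basis for scoring. That signal came from GST-tagged yeast transcription factors applied at about 100-200 nM to double-stranded universal all-10-mer Agilent arrays on fresh or once-stripped slides. Each ungapped eight-base word, pooled with its reverse complement, received an E-score from the Universal PBM Analysis Suite.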

| Sequence | PBM E-score |
| --- | --- |
| ACGGATTA | 0.1 |
| ATCACAGG | 0.166 |
| ACTCATAA | 0.375 |
| CACTAATA | 0.134 |
| ATTAATCA | 0.441 |
| TACGACTA | 0.415 |
| GACTCGCA | 0.414 |
| TATTAACA | 0.0799 |
| ATGTAGTC | 0.382 |
| CCTAGTCA | 0.446 |
| AGCCCGGG | -0.144 |
| CCGACTAA | 0.358 |
| AGTCAACC | 0.442 |
| AGGAGCGC | -0.205 |
| CGCGACTA | 0.397 |
| ACGGCCAG | -0.206 |
| TAGTCAGA | 0.457 |
| CATTCACC | -0.166 |
| AACAGTCT | 0.204 |
| AGTCTCCC | 0.382 |
| AAGGACCA | -0.026 |
| ACTAATCT | 0.273 |

| Sequence | PBM E-score |
| --- | --- |
| CGTCAGAC | -0.124 |
| ATGAGTTG | 0.194 |
| CGTCATAG | -0.0141 |
| ACATGAGA | 0.284 |
| GGTGTCGA | 0.046 |
| AGTACACA | 0.239 |
| CACTCACC | 0.207 |
| TATCATGA | 0.256 |
| ATAGTCCG | 0.316 |
| AGGACTAG | 0.275 |
| ATCAATCA | 0.381 |
| AGTCAAGC | 0.358 |
| AATGACAG | -0.045 |
| AGGCCGCA | -0.226 |
| TACTTCTA | 0.0324 |
| GACGAAGA | 0.0944 |
| CTCGGAAC | -0.012 |
| GGGACTGA | 0.119 |
| AACGACTT | 0.177 |
| GAGGCGGA | -0.0783 |
| AGGAATCG | 0.235 |
| TAGCCATA | 0.28 |

| Sequence | PBM E-score |
| --- | --- |
| AAAACGGT | -0.155 |
| AGTGAGAG | -0.0545 |
| CCAGAAAG | 0.0675 |
| CAGTGAAA | 0.0766 |
| GGTGAAAA | -0.106 |
| ACTGTCAA | -0.0537 |
| CTTTCCCC | -0.153 |
| AACTCACA | 0.259 |
| GCGCGACA | -0.0346 |
| ACGACTAT | 0.401 |
| AATTCCCC | -0.128 |
| TCTCATAA | 0.209 |
| ACTTATCG | 0.0591 |
| CTGACTGC | 0.348 |
| CTGTAGTC | 0.416 |
| AGTCAACT | 0.424 |
| AGTCACTC | 0.467 |
| CTCAATCC | 0.146 |
| CGTCAACG | 0.0184 |
| TACTCCAA | 0.00552 |
| ATCCCACG | 0.07 |
| CTTGATTC | 0.324 |

| Sequence | PBM E-score |
| --- | --- |
| GCGACTCC | 0.39 |
| TCCCTTCA | 0.091 |
| CGTACGCA | -0.195 |
| CAACCTGC | -0.127 |
| ACAGTCAC | 0.405 |
| AACGGAAC | -0.134 |
| CAGAATCA | 0.349 |
| ACGGAGCG | -0.0547 |
| CCTTCCCA | -0.0175 |
| AATGCTCA | 0.0674 |
| ATGACCGG | -0.128 |
| AATTTTGT | 0.161 |
| ATGGAAAG | -0.0473 |
| GGTAGTCA | 0.479 |
| AGAGTCGC | 0.396 |
| GTAGTAAC | 0.0921 |
| AGCGCGGG | 0.00652 |
| AAATGACG | 0.0769 |
| ATTTAATC | 0.366 |
| CGTTTCGC | -0.125 |
| GCCACTCC | -0.128 |
| AAACTAAT | 0.243 |

| Sequence | PBM E-score |
| --- | --- |
| ATCAATCG | 0.193 |
| AGGCAGTC | 0.213 |
| TAAACCAA | -0.0214 |
| ATCAGTCA | 0.434 |
| CGGTCATC | -0.108 |
| AGATGATA | 0.0471 |
| ACGCACAG | -0.247 |
| CACGTGAG | 0.0942 |
| CCCCGCTA | -0.209 |
| GAGACAGC | 0.136 |
| AAACGGTA | 0.0163 |
| GACTAAAA | 0.429 |
| CGGGCTCC | -0.307 |
| GACTAACC | 0.44 |
| TCGTAGCA | 0.128 |
| GAAGACGC | -0.193 |
| GCGACACC | -0.173 |
| AGTGATAA | -0.0496 |
| AATATCCG | -0.0742 |
| CGCAGTCC | 0.134 |
| CAAGACGC | -0.166 |
| AAACCACA | -0.0212 |
